Assay outcomes deposited in PubChem BioAssay by Sanford-Burnham Center for Chemical Genomics.
These entries were drawn from the full list.
TNAP pNPP inh – inhibitors of human tissue-nonspecific alkaline phosphatase; 21,000 tested, under 10 active; purified TNAP, pNPP hydrolysis, absorbance 405 nm; P05186; inhibition, % at 20 µM;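 also: 0% = DMSO only wells and 100% = 1 mM levamisole wells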
TNAP inh Pi – blocks human TNAP phosphate release; P05186; purified TNAP, pNPP, malachite green phosphate absorbance; inhibition, % at 20 µM; 21,000 tested, under 10 active
* hit, by the source's call.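 The calls were made as follows: active = inhibition above 50% at the 20 µM single-dose screen; inactive = the rest.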

SMILES	TNAP pNPP inh	TNAP inh Pi
O=C(Nc1ccc(S(=O)(=O)N2CCN(Cc3ccccc3)CC2)cc1)c1cnccn1	7	3
CS(=O)(=O)N(CC(=O)NCc1ccc2c(c1)OCO2)Cc1ccc(Cl)cc1	-4	0
CC(C)CCN1C(=O)c2ccc(C(=O)OCn3nnc4ccccc4c3=O)cc2C1=O	5	12
Cc1ccc(-c2csc(/C(C#N)=C(\O)CN3CCN(C(=O)c4ccco4)CC3)n2)cc1	-10	-6
O=C(Cn1nc(C(F)(F)F)c2c1CCC2)N1CCN(c2ccccc2)CC1	-3	0
O=C(CN(CCc1ccccc1)C(=O)CNS(=O)(=O)c1ccc(F)cc1)NCC1CCCO1 (configuration not stated)	6	9
C=CCSc1nnc2n(-c3ccccc3OC)c(=O)c3c4c(sc3n12)CCC4	0	0
Cc1ccc(NCc2nnc(SCC(=O)c3ccccc3)n2Cc2ccco2)c(C)c1	2	9
COc1ccc(NC(=O)CSc2nc(-c3ccncc3)nn2CC(=O)N2CCCC2)cc1	5	-16
Cc1noc2nc(-c3cccs3)cc(-c3nnc4n3CCCCC4)c12	4	-10
Cc1cc(C(=O)N2CCN(Cc3ccc4c(c3)OCO4)CC2)cs1	4	5
Cc1ccc(S(=O)(=O)Nc2ccc(Br)cc2/C=N/n2cnnc2)cc1	2	9
c1cc(CSc2nnc(-c3ccc4c(c3)OCO4)o2)ccn1	-1	5
O=c1[nH]cnc2c1cnn2Cc1ccccc1	6	10
CC(C)=CCC(C)(C)C1OCCN1C(=O)Nc1ccccc1 (configuration not stated)	-14	-2
O=C(c1cccc2ccccc12)N1CCC(N2CCN(c3ccccc3)CC2)CC1	0	-17
CC(C)CNC(=O)c1cccc(NC(=O)c2ccc(NC(=O)c3ccco3)cc2)c1	0	12
O=C(COc1ccc(N2CC(C(=O)O)CC2=O)cc1)Nc1cccc(C(F)(F)F)c1 (configuration not stated)	6	17
Cc1cc2n(n1)C(c1c[nH]c3ccccc13)Nc1ccccc1-2 (configuration not stated)	3	8
COC(=O)c1cccc(NC(=O)CSc2nnc(C)n2Cc2ccccc2)c1	2	8
